# High-throughput results as filed in PubChem.
# Sampled rows, rich in hits. Any-hit rate of the full collection: about 21%.
# Shiga toxin inh – inhibitors of Shiga toxin in Vero cells; inhibition, % at 38.7 µM; hit rate 9.2% among 290,000; Vero cells, Shiga toxin protein synthesis inhibition reporter; AID 2315; in the data active = inhibition mostly above about 28%, no sharp cut-off; inactive = mostly below about 43%; also: 0% is about no effect
# CHX counter – counter-screen for Shiga toxin inhibitors: cycloheximide protein synthesis inhibition | hit rate 12% among 300,000 | AID 2314 | max response, % | cell reporter, cycloheximide protein synthesis inhibition counterscreen; in the data active = max response mostly above about 13%, no sharp cut-off; inactive = mostly below about 14%; also: read at 38.3 µM for the half of the compounds with a filed dose; 0% is about no effect
# HCMV antiviral – inhibitors of human cytomegalovirus; HFF cells, HCMV-luciferase reporter, 72 h; hits give low values; activity change, negative = inhibition, % at 57.5 µM; hit rate 4.5% among 410,000; in the data active = activity change below about -60%; inconclusive = no clear call, values can overlap the other calls; inactive = above about -39%; also: % is scaled to controls: 0 for no effect and ±100 for the full control effect
#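 Compounds were evaluated in HFFs infected with an HCMV luciferase reporter virus (MOI 1 PFU/cell). Luciferase in lysates collected 72 h post infection served as the replication measure.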
# Pf growth 48h – inhibits P. falciparum growth in the first generation, 48 h. P. falciparum luciferase growth in erythrocytes, 48 h. Potency, µM (highest dose often 28.7 µM), for inactives: top-dose activity change, negative = inhibition, most hits filed as inhibitors. hit rate 5.9% among 310,000. AID 504832; also: potency is read from the fitted curve at half-maximal effect; % is scaled to controls: 0 for no effect and ±100 for the full control effect
#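 Erythrocytes infected with P. falciparum carrying an integrated firefly luciferase reporter (2% hematocrit, 0.1% parasitemia final) were exposed to compounds in RPMI 1640 with 0.5% Albumax at 37 C, 5% CO2. Growth inhibition was scored as reduced luminescence.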
# HCV inhibitor – HCV inhibition; hit rate 3.4% among 340,000; Potency, µM (highest dose often 41.8 µM), inactives show at the highest dose activity change, negative = inhibition, most hits filed as inhibitors; Huh7.5.1 HCVcc-Cre infection, luciferase reporter, 44 h; also: potency is read from the fitted curve at half-maximal effect; % is scaled to controls: 0 for no effect and ±100 for the full control effect
#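 Luciferase read-out (15 sec integration) after a 15 min room-temperature substrate step quantifies HCVcc-Cre infection. Cells, 1,000 per well, had compound added 4 h post-plating, then virus at ~0.5 moi, and were cultured 44 h.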
# Pf growth 96h – P. falciparum growth inhibition at 96 hour, primary screen for plastid delayed-death inhibitors. hit rate 6.9% among 320,000. Potency, µM (highest dose often 28.7 µM), for the others: at the highest dose activity change, negative = inhibition, most hits filed as inhibitors. P. falciparum luciferase reporter growth, 96 h. AID 504834; also: potency is read from the fitted curve at half-maximal effect; % is scaled to controls: 0 for no effect and ±100 for the full control effect
#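 Luminescence readout: decreased luciferase signal marks inhibited growth of reporter-expressing P. falciparum in infected red cells (2% hematocrit, 0.05% parasitemia final), exposed to compound two generations (96 h, 37 C, 5% CO2).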
# Numbers without * were called inactive; u = inconclusive; x = no result shown; + = active, no number; ! = a repeat was not active; [ ] = another dose, or the depositor's remark. Unless noted, calls follow the shape of the dose curve; as a rule, active = well fitted inhibition curve with a large enough effect; inconclusive = small, poorly fitted or top-dose-only effect, or another doubt; inactive = no such curve, though single readings can be large or run the other way.
SMILES,Shiga toxin inh,CHX counter,HCMV antiviral,Pf growth 48h,HCV inhibitor,Pf growth 96h
CCN(CC)c1ccc(/C=N/NC(=O)c2c[nH]c3ccccc23)cc1,40*,35*,-67*,u,u,-13%
CCOC(=O)c1cc(-c2ccccc2)sc1NC(=O)C(C)Sc1nnc(C)s1 (stereo unspecified),39,11*,-38,13µM*,u,u
COc1cccc2c1OC1(C)CC2NC(=O)N1c1cccc(C(=O)Nc2ccc3c(c2)OCCO3)c1 (stereo unspecified),93*,33*,-22,-18%,u,u
CCOC(=O)C1(CCCc2ccccc2)CCN(C(=O)CSC)CC1,-8,-2,9,129%,-16%,u
CC1=C(C(=O)NC(C)c2ccc3c(c2)OCCO3)C2(CCC(C)CC2)OC1=O (stereo unspecified),-4,-3,-5,u,-3%,10µM*
COc1ccc(OCc2cc(C(=O)NCC3CCCCO3)no2)c(Cl)c1 (stereo unspecified),74*,46*,50,-9%,-14%,23%
O=c1c2ccccc2nc(-c2ccccc2)n1CCCN1CCOCC1,31,-3,12,-3%,2%,x
CSc1ccc(CN2CCCC(N3CCN(c4ccccc4)CC3)C2)cc1 (stereo unspecified),-2,-1,-29,u,u,9.3µM*
CC(O)c1nc2ccccc2n1CC(=O)Nc1ccc(F)cc1Cl (stereo unspecified),7,-1,-16,u,6%,36%
COc1ccc(Nc2nc(-c3ccccc3)nc3ccccc23)cc1S(=O)(=O)N1CCOCC1,-2,1,-60*,u,22µM*,13µM*
CCCn1c2ccccc2c2nc3ccccc3nc21,27,19*,-17,u,u,x
COc1ccc2nc(C)cc(NCCN3CCOCC3)c2c1,-18,-3,-22,u,1%,u
O=C(Nc1ccccc1OCc1ccccc1)c1ccccc1Br,14,2,1,u,11µM*,u
CSc1cccc(NC(=O)c2cnn(-c3ccc(F)cc3)c2-n2cccc2)c1,x,x,-26,x,x,x
O=C(Nc1ccc(F)c(F)c1)c1ccc(F)c(S(=O)(=O)N2CCC3(CC2)OCCO3)c1,22,10,-82*!,u,13µM*,10µM*
CCOC(=O)c1c(NC(=O)CN2C(=O)CN(C)C2=O)sc(C)c1C,2,0,-19,-15%,u,u
O=C1c2cccc3cccc(c23)C(=O)N1c1ccc(O)cc1,-1,-3,-14,-8%,-13%,u
Cc1ccc(NCCCCO)cc1C,-3,9,-10,36%,8%,0%
O=C(Nc1ccc(F)cc1F)C(Cc1ccccc1)N1Cc2ccccc2C1=O (stereo unspecified),x,x,-35,x,x,x
CCOC(=O)CSc1nc2sc3c(c2c(=O)n1-c1ccc(OC)cc1)CCN(C)C3,-3,-3,-38,1.9µM*,u,1.5µM*
Cc1ccc(/C=C\c2nccc3c2[nH]c2ccccc23)cc1,59,33*,141,2.6µM*,u,u
Cc1ccc(NC(=O)CNc2cccc(S(=O)(=O)N3CCCC3)c2)cc1F,x,x,-18,9.3µM*,u,5.2µM*
Cc1ccc(C2c3[nH]c4ccccc4c3CCN2C(=O)c2ccccc2Br)cc1 (stereo unspecified),x,x,-78*,x,x,x
Cc1c(C(=O)Nc2ccc(F)cc2F)oc2c1-c1nn(Cc3c(F)cccc3Cl)cc1CC2,x,x,-34,x,x,x
CCc1ccc(NC(=O)CSc2nc3c([nH]c4ccccc43)c(=O)n2-c2ccc(C)cc2)cc1,x,x,-96*,x,x,x
SMILES,Shiga toxin inh,CHX counter,HCMV antiviral,Pf growth 48h,HCV inhibitor,Pf growth 96h
COc1cccc(/C=C(\C#N)c2nc3ccccc3[nH]2)c1OCC(=O)O,67*,31*,18,0%,3%,u
CCCN=C1N(CC)C[C@@H]2[C@@H]3C(=O)N(C)C(=O)[C@@H]3[C@](CC)(C(=O)OC)N12,x,x,30,x,u,x
Cc1ccc(C)c(NC(=S)NCCc2c[nH]c3ccccc23)c1,21,-2,-78*,u,u,u
COc1ccc(NC(C)=O)cc1S(=O)(=O)N1CCN(C(=O)c2ccccc2F)CC1,-3,-2,75,2.1µM*,-2%,u
O=C(/C=C\Nc1ccccn1)c1ccc(Cl)cc1,75*,33*,-33,170%,-11%,-28%
CCCc1ccccc1OCCNC(C)=O,-4,-2,32,-16%,-7%,8.3µM*
CCNC(=O)c1ccc(C23CC4CC(CC(C4)C2)C3)o1,30,0,-21,u,24%,13%
COc1ccc(-n2c(Cc3cccn3C)nnc2SCC(=O)Nc2ccccc2OC)cc1,-8,-1,-3,13µM*,0%,u
Cc1c(C(=O)NCc2ccc(Cl)cc2)oc2ccc3c(c12)C(=O)CC(C)(C)O3,x,x,-18,x,x,x
CC(OC(=O)Cn1cnc2c1c(=O)n(C)c(=O)n2C)C(=O)Nc1ccc(Cl)cc1 (stereo unspecified),x,x,5,-8%,9%,65%
CCCN(CCC)Cc1cc(=O)oc2cc(C)c(Cl)cc12,x,x,-7,x,x,x
Cc1cccc(Nc2nnc(SC/C(O)=C(\C#N)c3nc4ccccc4[nH]3)s2)c1C,2,-2,29,u,17%,12µM*
CN(CC(=O)Nc1ccc(Cl)c(Cl)c1)CC(=O)N1CCCCCC1,x,x,-12,x,x,x
CN(NC1OC(=O)c2ccccc21)c1ccccc1[N+](=O)[O-] (stereo unspecified),10,10,-25,-8%,9%,7%
COCCN(C(=O)CCl)C(C(=O)NC1CCCCC1)c1ccccc1C (stereo unspecified),2,2,-98*,10µM*,u,8.3µM*
Cc1ccc(NC(=O)CSc2nnc(-c3ccccn3)n2C)cc1,-17,1,-10,14%,-12%,10%
COc1ccc(OC)c(-c2csc(NC(=O)CSc3ccc([N+](=O)[O-])cc3)n2)c1,-3,-2,-32,-16%,10µM*,0%
CN(C)S(=O)(=O)N1CCC(Oc2ccc(C(=O)NC3CCOC(C)(C)C3)cc2)CC1 (stereo unspecified),-3,-7,-23,2%,1%,u
Cc1ccc(Cl)cc1N1CCN(c2cccc[n+]2C)CC1,-1,1,-93*,4.1µM*,1%,0.74µM*
O=C(Nc1nc2ccccc2s1)Nc1ccc([N+](=O)[O-])cc1Cl,-3,-2,x,u,x,1µM*
COC(=O)c1ccc(-n2nnc(-c3nc(-c4ccccc4Cl)no3)c2C)cc1,x,x,-24,x,x,x
CCOc1ccc(C(=O)Nc2ccc(C(=O)N3CCOCC3)cc2)c(OCC)c1,-24,-2,82,-5%,14µM*,41%
COc1ccc(OCC(O)Cn2c(NCCO)nc3c2c(=O)n(C)c(=O)n3C)cc1 (stereo unspecified),x,x,-36,x,x,x
COc1ccc(C(CC(=O)c2ccc(C)cc2)C(C#N)C#N)cc1OC (stereo unspecified),66*,29*,u,13µM*,u,22%
CC(=O)N1CCN(CC(O)Cn2c3ccccc3c3ccccc32)CC1 (stereo unspecified),-6,-2,9,1%,-8%,-11%
